Results from PubChem BioAssay (NCI).
Compounds without any hit were thinned out: in the full panel of roughly 83,000, 20% have a hit.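 In brief: 96-well plates, 48 h treatment, single concentration, percent growth endpoint.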 The source made the active and inactive calls. The calls were made as follows: active = growth percent below 10; inactive = the rest.

Legend:
Assay in all cases: NCI-60 one-dose screen, 48 h (100 = growth as untreated, 0 = no growth, -100 = all killed)
[1] = test system: DU-145 prostate; conditions: 10 µM unless noted
[2] = test system: K-562 leukemia; conditions: 10 µM unless noted
[3] = test system: MALME-3M melanoma; conditions: 10 µM unless noted
[4] = test system: MDA-MB-231 breast; conditions: 10 µM unless noted
[5] = test system: RXF 393 renal; conditions: 10 µM unless noted
[6] = test system: SF-268 CNS; conditions: 10 µM unless noted
[7] = test system: SF-295 CNS; conditions: 10 µM unless noted
[8] = test system: SF-539 CNS; conditions: 10 µM unless noted
[9] = test system: M14 melanoma; conditions: 10 µM unless noted
[10] = test system: UACC-257 melanoma; conditions: 10 µM

Measured: growth

O=S(=O)(NCCCNc1cc(-c2cn(-c3ccccc3)nc2-c2cccc(O)c2)ccn1)c1ccc(Br)cc1
active: [2] -21.3% | [3] -27.3% | [4] -20.7% | [5] 2.04% | [7] -55.2% | [9] 0.533%
inactive: [1] 31.3% | [6] 17.9% | [8] 18.9%

CCc1c(C(=O)Nc2ccc3ccccc3c2)[nH]c(C)c1C(C)=O
inactive: [1] 107% | [2] 81.2% | [3] 95.7% | [4] 93.3% | [5] 96.7% | [6] 110% | [7] 102% | [8] 96.2% | [9] 93.8%

C=CCOc1ccc(/C(O)=C2\C(=O)C(=O)N(c3nccs3)C2c2ccccc2F)cc1 (stereo unspecified)
inactive: [1] 114% | [2] 109% | [3] 92.1% | [4] 112% | [6] 116% | [7] 85.1% | [8] 125% | [9] 82.7%
active: [5] -20.5%

CC(=O)/C=C/c1cc2cc(Cl)ccc2[nH]c1=O
inactive: [1] 69.8% | [2] 50.5% | [3] 97.2% | [4] 84% | [5] 79.1% | [6] 81.2% | [7] 96.9% | [8] 85.4% | [9] 91.2%

COc1ccc(/C(=N\O)c2cc(OC)c(OC)c(OC)c2)c(OC)c1N
inactive: [1] 15.3% | [3] 48.9% | [4] 36.9% | [5] 16.8% | [6] 42.1%
active: [2] 7.11% | [7] -9.97% | [8] -35.2% | [9] 7.17%

CC1(C)OC2COC3(C(=O)O)OC(C)(C)OC3C2O1 (stereo unspecified)
inactive: [1] 108% | [2] 101% | [3] 109% | [4] 88.3% | [5] 111% | [6] 95.9% | [7] 103% | [8] 101% | [9] 99.9%

O=S(=O)(NCCCNc1cc(-c2cn(-c3ccccc3)nc2-c2cccc(O)c2)ccn1)c1ccc(C(F)(F)F)cc1
inactive: [1] 60.8% | [3] 22.7% | [5] 24.7% | [6] 44.1% | [8] 36.7% | [9] 23.5%
active: [2] 3.42% | [4] 4.73% | [7] -3.81%

Cc1ccccc1C(=O)c1ccccc1C(=O)O
inactive: [1] 110% | [2] 106% | [3] 109% | [4] 115% | [5] 118% | [6] 106% | [7] 109% | [8] 105% | [9] 96.3%

CCOC(=O)c1cc(/C(=N\O)c2cc(OC)c(OC)c(OC)c2)n2cc(C)cc(C)c12
active: [7] 1.85%
inactive: [1] 41.9% | [2] 12.5% | [3] 37.8% | [4] 34.7% | [5] 36.1% | [6] 38.7% | [8] 15.8% | [9] 10.5%

COc1cccc2nc(Nc3ccc(NC(=O)c4ccc5ncccc5c4)cc3)ccc12
active: [7] 6.41%
inactive: [1] 89.6% | [2] 60.1% | [3] 70.2% | [4] 68.3% | [5] 30% | [6] 82.8% | [8] 48.1% | [9] 92.6%

O=C(OCCCCOC(=O)n1cnc2ccccc21)n1cnc2ccccc21
inactive: [1] 105% | [2] 101% | [3] 101% | [4] 94.7% | [5] 107% | [6] 98.8% | [7] 98.3% | [8] 102% | [9] 102%

O=C(/C=C/CN1CCOCC1)Nc1cc2c(Nc3ccc(F)c(Cl)c3F)ncnc2cc1OCCOC(F)F
inactive: [1] 39.7% | [2] 52% | [3] 81.6% | [4] 33.8% | [5] 36.4% | [6] 48.3% | [7] 71.7% | [8] 63.5% | [9] 62.3%

COc1cc(-n2nc(C(=O)Nc3ccc(C(=O)O)cc3)nc2-c2ccccc2)cc(OC)c1OC
inactive: [1] 70.6% | [2] 100% | [3] 94.2% | [4] 99% | [5] 106% | [6] 92% | [7] 103% | [8] 106% | [9] 100%

CCSc1nnc(NC(=O)Cc2ccc(Cl)cc2)s1
inactive: [1] 105% | [2] 89.4% | [3] 105% | [4] 114% | [5] 20.6% | [6] 110% | [7] 98.3% | [8] 97.4% | [9] 107%

Nc1nc(N)c2nc(CNc3ccc(C(=O)CC(CCC(=O)O)C(=O)O)cc3)cnc2n1 (stereo unspecified)
inactive: [1] 28.9% | [2] 58.3% | [3] 111% | [4] 101% | [5] 19.3% | [6] 29.7% | [7] 37.8% | [8] 20.5% | [9] 27.1%

COc1ccc(C2NC3=C(CCCC3)C(C#N)(C#N)C2(C#N)C#N)cc1 (stereo unspecified)
inactive: [1] 94.2% | [2] 12.5% | [3] 71.6% | [4] 70.1% | [5] 93.8% | [6] 97.8% | [7] 99.7% | [8] 101% | [9] 90.7%

Cc1cnc(NC(=O)C(Cc2ccccc2)NC(=O)c2ccccc2)s1 (stereo unspecified)
inactive: [1] 85.5% | [2] 29.7% | [3] 54% | [4] 77.9% | [5] 50.2% | [6] 96.9% | [7] 65.9% | [8] 87% | [9] 52%

Cc1ccc(-c2csc3nc(C)c(CCCl)c(=O)n23)cc1
inactive: [1] 104% | [2] 95% | [3] 107% | [4] 79.9% | [5] 106% | [6] 91.4% | [7] 104% | [8] 108% | [9] 103%

N#Cc1c(NC(=O)c2ccc([N+](=O)[O-])o2)[n+]([O-])c2cc(F)c(F)cc2[n+]1[O-]
active: [5] 1.39%
inactive: [1] 126% | [2] 92.2% | [3] 125% | [4] 114% | [6] 120% | [7] 97% | [8] 137% | [9] 112%

CCSc1nnc(NC(=O)COc2ccc(Cl)cc2C)s1
inactive: [1] 106% | [2] 103% | [3] 106% | [4] 111% | [5] 89.3% | [6] 110% | [7] 94.2% | [8] 103% | [9] 105%

NC(=O)c1cccc(N2Cc3ccccc3OC3=C2C(=O)c2c(O)ccc(O)c2C3=O)c1
inactive: [7] 45.4%
active: [1] -96.4% | [2] -19.8% | [3] -82% | [4] -81.9% | [5] -73.1% | [6] -11.4% | [8] -49.3% | [9] -81%

C=CCc1cc(Cl)cc2c(OC(C)=O)c(C(C)=O)c(-c3ccccc3)nc12
inactive: [1] 112% | [2] 109% | [3] 104% | [4] 90.7% | [5] 130% | [6] 109% | [7] 114% | [8] 110% | [9] 104%

CCOC(=O)c1cc(/C(=N\O)c2cc(OC)c(OC)c(OC)c2)n2c(C)cccc12
inactive: [1] 50.1% | [2] 16.8% | [3] 44.8% | [4] 48.7% | [5] 34.5% | [6] 43% | [7] 11.3% | [8] 15.2% | [9] 20.8%

CCSc1nnc(Nc2ccc(C(C)C)cc2)s1
inactive: [1] 105% | [2] 51.8% | [3] 90.7% | [4] 92.5% | [5] 28% | [6] 112% | [7] 91.1% | [8] 90.4% | [9] 95.7%

O=c1[nH]c(-c2cn(-c3ccc(Cl)cc3)nn2)nc2ccccc12
inactive: [1] 94.6% | [2] 96.6% | [3] 59% | [4] 74.9% | [6] 77.9% | [7] 83.6% | [8] 48.2% | [10] 77.9% | [9] 91.4%

CC(=O)Nc1nc(C(=O)N2N=C(C)/C(=C/c3ccccc3)C2=O)cs1
inactive: [1] 111% | [2] 98.4% | [3] 96.8% | [4] 113% | [6] 105% | [7] 108% | [8] 97.2% | [10] 104% | [9] 95.2%

C=C1C(=O)O[C@H]2[C@H]1CC/C(COC(=O)NCCc1ccc(OC)cc1)=C\CC[C@@]1(C)O[C@@H]21
active: [1] -12.2% | [2] 2.33% | [3] -8.71% | [4] 1.63% | [5] -30.6%
inactive: [6] 45.9% | [7] 80.3% | [8] 26.6% | [9] 25.1%

CC1CCN(C(=O)CSc2nc3sc4c(c3c(=O)[nH]2)CCCC4)CC1
inactive: [1] 101% | [2] 86.1% | [3] 109% | [4] 105% | [5] 117% | [6] 113% | [7] 88.4% | [8] 98.2% | [9] 109%

CC(=O)Oc1cccc(OC(C)=O)c1OC(C)=O
inactive: [1] 108% | [2] 100% | [3] 97.6% | [4] 98.9% | [5] 99.5% | [6] 105% | [7] 99.2% | [8] 99.5% | [9] 95.3%
